Screening data deposited in PubChem by ICCB-Longwood Screening Facility, Harvard Medical School.
The sample as a whole holds a higher share of hits than the screen did.
Vaccinia pol inh – blocks vaccinia virus processive DNA synthesis; in vitro processive DNA synthesis, absorbance read-out; hits give low values; normalized absorbance, % (concentration not given with the values); 0.94% of 46,000 active; AID 493162; in the data active means normalized absorbance mostly below about 85%, no sharp cut-off; inactive means mostly above about 86%
An asterisk follows results filed as active; ! = not active in a repeat.

SMILES	Vaccinia pol inh
O=C(O)c1ccccc1Nc1cccc(C(F)(F)F)c1	85*!
N=C(N)Sc1cn(Cc2ccccc2)c2ccccc12	103
Cc1cccc(Nc2cc(C)nc3ccccc23)c1	77*
CN(C(=O)c1ccc(-n2cnnn2)cc1)C1CC(C)(C)NC(C)(C)C1	91
O=C(NCc1ccccc1)c1cccc(NC2=NC3CS(=O)(=O)CC3S2)c1 (configuration not stated)	104
O=C(O)CCC1CCCCCCCCCCC1	74*
CC(=C\c1ccccc1)/C=C1/SC(=O)NC1=O	99
O=C(/C=C/C(=O)c1ccc2ccccc2c1)c1ccccc1	98
CCSC1=C(C#N)C(=O)NC(/C=C/c2ccccc2)S1 (configuration not stated)	108
O=C(CC(C(=O)O)C1CCCO1)Nc1ccccc1 (configuration not stated)	103
N#Cc1ccc(CSc2ccc(Cl)cc2)cc1	100
CCC1CCCCN1C(=O)C1=CC(c2ccc(OC)cc2)=NS(=O)(=O)N1C (configuration not stated)	87
Cc1c(C)n(CC(O)CNC2CCCCC2)c2ccccc12 (configuration not stated)	100
CSc1cccc(NC(=O)CN(C)S(=O)(=O)c2ccc3c(c2)CC(C)N3C(C)=O)c1 (configuration not stated)	105
O=c1oc2ccccc2n1CNc1cccc(Cl)c1	100
Cc1ccc(-c2nn(C)c(=O)c3ccccc23)cc1CNC(=O)CSc1nc2ccccc2s1	100
CNC(=O)COc1ccc(-c2nn(C)c(=O)c3ccccc23)cc1	76*
CCCOC(=O)c1ccc(NC(=O)/C=C/c2ccccc2)cc1	100
CN=C1c2c(C)c3cc(OC)ccc3n2CCN1C	50*
COCC(C)NCc1cccc(Br)c1 (configuration not stated)	98
COc1ccc2c(c1)c1nc(N(C)C)nc3c1n2CCN3C	11*
CC1CCCCN1S(=O)(=O)c1ccc(C(=O)Nc2cccc(-c3nc4ccccc4[nH]3)c2)cc1 (configuration not stated)	100
CC1CC(=O)c2cnc(N3CCc4ccccc43)nc2C1 (configuration not stated)	100
CCn1cc(C(=O)O)c(=O)c2cnc(N3CCNCC3)nc21	98
Cn1nc(-c2ccccc2)c(/C=N/O)c1Cl	100
SMILES	Vaccinia pol inh
O=C1Nc2ccccc2/C1=C/C(=O)c1ccccc1	100
O=C(CBr)Nc1nnc(-c2ccc(Cl)cc2)s1	100
CC(=O)N[C@@H](Cc1c[nH]c2ccccc12)C(=O)O	100
Cc1nn(C(=O)Cc2ccc(Cl)cc2)c(C)c1Br	101
CSc1ccc(CCNC(=O)c2cccc3c2C(=O)N(CC2CCCO2)C3)cc1 (configuration not stated)	91
O=C1CC(c2cccc(O)c2)Nc2ccc3ccccc3c21 (configuration not stated)	62*
Oc1cccc(C=Nc2ccc(N3CCCCC3)cc2)c1O	104
CC(C)C(=O)Nc1nnc(-c2ccc(Cl)cc2)s1	100
CCSc1nc2ccccc2n1CC(=O)O	101
CCOc1ccc2nc(NN)sc2c1	22*
O=C(CSc1nc(Nc2ccc3c(c2)OCO3)c2ccccc2n1)c1ccc(Cl)cc1	101
COc1ccc(C(=O)CSc2nc3ccccc3s2)cc1	90
CCc1ccc(NC(=O)Cn2c(=O)n(CCc3ccccc3)c(=O)c3c4c(sc32)CCCC4)cc1	97
CCCCC1CCC(c2ccc(C(=O)O)cc2)CC1 (configuration not stated)	51*
Cc1ccc(-c2csc3ncnc(SCCC(=O)O)c23)cc1	96
Nc1nccc(-c2ccccc2OCc2ccc(Cl)cc2)n1	99
CN(C)CCCNc1c2c(nc3ccccc13)CCC2	27*
CCCC1CCC(c2ccc(C(=O)CCN(C)C)cc2)CC1 (configuration not stated)	93
O=C(Nc1nc2c(Cl)cccc2s1)C1CC1	101
NCCCc1nc2ccc(Cc3ccc4nc(CCCN)[nH]c4c3)cc2[nH]1	77
Cc1ccc(/C=C2/SC(=Nc3ccc(O)cc3)NC2=O)o1	102
O=S(=O)(Cc1ccc(C(F)(F)F)cc1)c1ccc(Cl)cc1	97
OC(COCc1ccccc1)Cn1c2ccccc2c2ccccc21 (configuration not stated)	94
Cc1ccc(OCC(=O)Nc2sc3c(c2C(N)=O)CCCC3)cc1	100
CCc1ccc(/C=C2/C(=O)N(c3ccccc3)N=C2C)cc1	92
SMILES	Vaccinia pol inh
COc1ccc(C=Nc2ccccc2)cc1	101
O=C(O)CN1C(=O)c2cccc3cccc(c23)C1=O	100
O=c1cc(O)n(Cc2ccco2)c(=S)[nH]1	87
CN1C(C(=O)NCC23CC4CC(CC(C4)C2)C3)=CC(c2ccco2)=NS1(=O)=O	98
COc1ccc2cc3cc(C(=O)NCCCN4CCCCCC4)oc3nc2c1	63*
CC(C(=O)O)N1C(=O)/C(=C/c2cccc3ccccc23)SC1=S (configuration not stated)	85
COc1ccc(C(=O)CNC2=NCCC2)cc1	96
Oc1c(Cl)cc(Cl)cc1/C=N/c1nc2c(s1)CCCC2	97
CNc1nc(N2CCc3ccccc32)ncc1F	56*
COc1ccc2c(c1)cc1n2CCN2CCN=C12	76
CCOc1ccccc1C(=O)NC1CCCCCC1	99
CCc1ccc(NC(=O)c2cc3c(=O)oc4ccc(C)cc4c3s2)cc1	102
O=C(O)CNC(=O)C1CCCCC1	103
CC(C)c1cccc(C(C)C)c1NC(=O)c1ccc2ncccc2c1	101
N[C@@H](CO)CSCc1ccccc1	97
NC(=O)CCN1CCn2c1nc1ccccc12	100
Cc1ccc(-c2nnc(Nc3ccccc3)c3ccccc23)cc1S(=O)(=O)NC(C)(C)C	100
CN(c1ccc(Cl)cc1)c1cc(=O)n(C)c2ccccc12	63*
Cc1cc(C(=O)Nc2ccc(C(C)C)cc2)n(-c2ccccc2)n1	98
O=c1c2nnn(Cc3ccc(F)cc3)c2ncn1Cc1ccc(F)cc1	69*
CSc1nc2ccccc2n1Cc1ccc(C(C)C)cc1	92
Clc1cccc(C=Nc2ccc(N3CCOCC3)cc2)c1Cl	100
CCn1cc(C(=O)NN)c(=O)c2cc(F)c(N3CCCC3)cc21	100
CCN1CCCC1CNC(=O)c1cc2c(s1)-c1ccccc1SC2 (configuration not stated)	73*
O=C(Nc1cccc(C2=NCCN2)c1)Nc1cccc(C2=NCCN2)c1	78*
CCNc1nc2c(C)cccc2s1	104
CCc1ccc(OCC(O)CN2CCN(Cc3ccc4c(c3)OCO4)CC2)cc1 (configuration not stated)	97
O=C(OCC(=O)N1CCCCC1)c1ccccc1OCc1ccc(F)cc1	107
COc1cc(C(=O)n2c(SCc3ccc(F)cc3)nc3ccccc32)cc(OC)c1OC	99
Cc1cc(N)cc2[nH]c(-c3ccc(N)cc3)nc12	60*
